For eight molecules, z-score and composite z-score results are on record in PubChem BioAssay.

The structures appear in SMILES notation. Active and inactive are the calls of the source.

Test [1] in a line: E. coli DRC41 culture turbidity changes, primary screen, E. coli filamentation inducer project, strain DRC41, OD650, 48 h (AID 1152).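 Further: E. coli MC1000 strain DRC41 lacking acrAB efflux pump and sulA.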 The settings on record: E. coli DRC41 (acrAB sulA), higher = more signal, called active from +8 up or from −8 down.
Test [2] in a line: small-molecule binders of probe aLefty1, primary screen, biochemical, small-molecule microarray, 635/667 nm fluorescence (AID 1153).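 Further: score merges spot fluorescence with signal-to-noise ratio from the scanned slide images.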 The note with it: higher = more signal.
Test [3] can be described thus: PSAC antagonists in infected red cells, primary screen, cell-based, P. falciparum Indochina, OD700, 1 h (AID 1154). The settings on record: P. falciparum Indochina infected RBC osmotic lysis, higher = more signal, called active from +8 up or from −8 down.
The nature of test [4]: PSAC antagonists in infected red cells, primary screen, cell-based, P. falciparum Indochina, OD700, 2 h (AID 1155).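 Further: lysis reports solute entry through the parasite surface anion channel PSAC; channel blockers reduce lysis of infected cells.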 The settings on record: P. falciparum Indochina infected erythrocytes, osmotic lysis OD700; higher = more signal, called active from +8 up or from −8 down.
Test [5] can be described thus: osmotic lysis modulators in infected erythrocytes, primary screen, PSAC antagonist project, cell-based, P. falciparum Indochina, OD700, 3 h (AID 1156). The settings on record: higher = more signal, called active from +8 up or from −8 down.
Test [6] can be described thus: PSAC antagonists in infected red cells, primary screen, cell-based, P. falciparum Indochina, OD700, 18 h (AID 1157). The settings on record: P. falciparum Indochina infected erythrocytes, osmotic lysis OD700, 18 h; higher = more signal, called active from +8 up or from −8 down.
Test [7] in a line: modulators of S6 phosphorylation in cells, primary screen, cell-based, A549, cytoblot, luminescence, serum-stimulated (AID 1158).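 Further: serum-stimulated A549 lung adenocarcinoma cells; signal is phosphorylated S6 detected by cytoblot immunostaining with HRP secondary.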 The settings on record: A549 phospho-S6 cytoblot, 5 h, higher = more signal.
The target in test [8] is NADPH oxidase 2 (Homo sapiens) (UniProt P04839). Kind of test: NOX2-dependent H2O2 signal modulators, primary screen, NOX inhibitor project, cell-based, HEK293-NOX2, PMA-stimulated, Amplex Red fluorescence (AID 1159). Further: test concentration not given here. The note with it: 45 min, higher = more signal, called active from +8 up or from −8 down.
The target in test [9] is NADPH oxidase 4 (Homo sapiens) (UniProt Q9NPH5). In words: NOX4-dependent H2O2 signal modulators, primary screen, NOX inhibitor project, cell-based, HEK293-NOX4, tetracycline-induced, Amplex Red fluorescence (AID 1160). The settings on record: 45 min, higher = more signal, called active from +8 up or from −8 down.
The target in test [10] is NADPH oxidase 5 (Homo sapiens) (UniProt Q96PH1). In words: NOX5-dependent H2O2 signal modulators, primary screen, NOX inhibitor project, cell-based, HEK293-NOX5, Amplex Red fluorescence (AID 1161). The settings on record: HEK293-NOX5, ionomycin, 45 min, higher = more signal.
Test [11] is described as follows: A549 cell viability effects, profiling panel, calcein-AM fluorescence, 48 h, basal (AID 1162). Further: test concentration not given here. The note with it: higher = more signal.
Test [12] can be described thus: adipocyte viability effects, profiling panel, cell-based, 3T3-L1 adipocytes, calcein-AM fluorescence, 48 h, basal (AID 1163). Further: test concentration not given here. The note with it: 3T3-L1 adipocytes viability, higher = more signal.
A short description of test [13]: HepG2 cell viability effects, profiling panel, calcein-AM fluorescence, 48 h, basal (AID 1164). Further: test concentration not given here. The settings on record: higher = more signal.
The nature of test [14]: MM1S cell viability effects, profiling panel, calcein-AM fluorescence, 48 h, basal (AID 1165).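 Further: viability of MM1S multiple myeloma cells under basal unstimulated conditions; test concentration not given here.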 The note with it: higher = more signal.
A short description of test [15]: basal RPMI8226 viability, no added stimulus, profiling panel, cell-based, calcein-AM fluorescence, 48 h, PK04 Diversity Set (AID 1166).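 Further: cells grown under basal conditions without added stimulus; test concentration not given here.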 The note with it: RPMI8226 myeloma viability, higher = more signal.
Test [16] is described as follows: basal HepG2 mitochondrial membrane potential changes, profiling panel, cell-based, JC-1 fluorescence, 24 h, 100 nL compound (AID 1167). Further: test concentration not given here. The note with it: higher = more signal.
Test [17] is described as follows: basal 3T3-L1 adipocyte mitochondrial potential changes, profiling panel, cell-based, JC-1 fluorescence, 3T3-L1 adipocytes, 24 h, 100 nL compound (AID 1168). Further: test concentration not given here. The settings on record: JC-1 mitochondrial fluorescence, higher = more signal, called active from +8 up or from −8 down.
A short description of test [18]: basal RPMI8226 mitochondrial membrane potential changes, profiling panel, cell-based, JC-1 fluorescence, 24 h, 100 nL compound (AID 1169). Further: test concentration not given here. The note with it: RPMI8226 myeloma, JC-1 mitochondrial potential fluorescence, higher = more signal.
Test [19] is described as follows: basal MM1S mitochondrial membrane potential changes, profiling panel, cell-based, JC-1 fluorescence, 24 h, 100 nL compound (AID 1170). Further: test concentration not given here. The settings on record: higher = more signal.
Test [20] can be described thus: A549 lung cancer cell viability effects, profiling panel, resazurin fluorescence, 24 h, PK04 Diversity Set (AID 1171). Further: test concentration not given here. The note with it: higher = more signal, called active from +8 up or from −8 down. For orientation: Resazurin is reduced to fluorescent resorufin, in cell work by metabolically active cells.

Chain of NADPH oxidase 2 (Homo sapiens) (P04839 whole entry, looked up): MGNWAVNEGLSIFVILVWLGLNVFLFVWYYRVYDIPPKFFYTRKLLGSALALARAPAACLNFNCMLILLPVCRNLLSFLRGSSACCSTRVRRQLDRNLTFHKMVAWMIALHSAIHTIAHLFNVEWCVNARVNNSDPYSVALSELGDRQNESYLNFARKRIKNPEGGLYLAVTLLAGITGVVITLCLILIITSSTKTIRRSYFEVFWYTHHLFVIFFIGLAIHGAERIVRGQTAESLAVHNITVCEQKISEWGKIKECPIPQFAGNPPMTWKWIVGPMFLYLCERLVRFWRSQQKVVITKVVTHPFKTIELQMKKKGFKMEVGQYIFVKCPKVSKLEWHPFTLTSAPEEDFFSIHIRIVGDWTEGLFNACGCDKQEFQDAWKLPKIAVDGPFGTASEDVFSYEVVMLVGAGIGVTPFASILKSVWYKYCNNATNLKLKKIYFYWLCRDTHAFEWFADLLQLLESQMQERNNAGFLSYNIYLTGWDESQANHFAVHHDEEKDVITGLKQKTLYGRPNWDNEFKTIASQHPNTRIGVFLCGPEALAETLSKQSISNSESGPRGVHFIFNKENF
Chain of NADPH oxidase 4 (Homo sapiens) (Q9NPH5 whole entry, looked up): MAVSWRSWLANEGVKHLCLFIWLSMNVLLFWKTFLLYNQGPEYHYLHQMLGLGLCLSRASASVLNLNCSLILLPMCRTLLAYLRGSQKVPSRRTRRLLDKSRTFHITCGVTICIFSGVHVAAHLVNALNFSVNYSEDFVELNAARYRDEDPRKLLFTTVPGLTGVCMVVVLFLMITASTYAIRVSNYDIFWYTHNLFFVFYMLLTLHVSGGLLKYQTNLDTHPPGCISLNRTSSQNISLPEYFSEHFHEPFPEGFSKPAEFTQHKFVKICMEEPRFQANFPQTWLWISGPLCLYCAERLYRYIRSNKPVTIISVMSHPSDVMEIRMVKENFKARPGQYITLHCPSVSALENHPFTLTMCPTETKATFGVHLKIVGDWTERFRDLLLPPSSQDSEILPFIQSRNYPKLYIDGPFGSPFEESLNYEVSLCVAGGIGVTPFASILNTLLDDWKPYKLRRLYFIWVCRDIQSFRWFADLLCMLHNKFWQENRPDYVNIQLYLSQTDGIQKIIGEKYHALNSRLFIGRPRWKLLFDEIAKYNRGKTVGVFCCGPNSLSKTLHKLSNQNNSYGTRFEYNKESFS
Chain of NADPH oxidase 5 (Homo sapiens) (Q96PH1 whole entry, looked up): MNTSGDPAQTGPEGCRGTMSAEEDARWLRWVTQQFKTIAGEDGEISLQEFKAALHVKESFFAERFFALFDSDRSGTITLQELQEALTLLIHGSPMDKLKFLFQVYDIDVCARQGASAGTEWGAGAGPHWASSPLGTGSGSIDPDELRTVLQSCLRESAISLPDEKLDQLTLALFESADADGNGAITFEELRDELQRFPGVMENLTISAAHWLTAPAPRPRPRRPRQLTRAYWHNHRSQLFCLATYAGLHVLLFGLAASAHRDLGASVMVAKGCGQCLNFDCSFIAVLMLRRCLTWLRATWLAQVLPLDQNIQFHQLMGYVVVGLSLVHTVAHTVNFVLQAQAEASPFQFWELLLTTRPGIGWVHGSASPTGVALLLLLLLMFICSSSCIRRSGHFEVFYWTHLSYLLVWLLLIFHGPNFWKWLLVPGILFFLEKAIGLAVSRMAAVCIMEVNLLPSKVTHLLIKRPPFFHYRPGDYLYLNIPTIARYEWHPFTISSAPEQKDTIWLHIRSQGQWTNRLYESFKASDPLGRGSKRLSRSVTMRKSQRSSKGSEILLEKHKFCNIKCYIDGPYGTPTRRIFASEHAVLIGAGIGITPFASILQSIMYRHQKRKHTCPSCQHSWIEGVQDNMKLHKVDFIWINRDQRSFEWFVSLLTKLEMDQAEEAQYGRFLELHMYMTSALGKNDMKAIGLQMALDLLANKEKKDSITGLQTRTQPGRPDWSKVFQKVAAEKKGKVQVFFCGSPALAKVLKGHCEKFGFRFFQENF

For `CCOC(=O)[C@H]1C[C@H]2O[C@@]23C[C@H]1C(=O)N1CCCC1[C@@H]3O[Si](C)(C)C(C)(C)C` (stereo not given in full), the z-score was -0.954 (inactive) in test [1]; 1.35 (inactive) in test [3]; 0.23 (inactive) in [4]; 0.183 (inactive) in [5]; 0.158 (inactive) in test [6]; -0.67 in test [7]. For the same molecule, the z-score is 1.05 (inactive) in [8]; 0.302 (inactive) in test [9]; -1.7 in [10]; -0.486 in test [11]; 0.729 in [12]; -0.154 in test [13]. The z-score in test [14] is -0.337; in test [15], -0.5; in [16], -0.625; in test [17] it was -0.166 (inactive); in test [18], -0.366; in test [19] it was 0.193. The z-score in test [20] was -0.456 (inactive). For the same molecule, in test [2], the composite z-score is -0.0573.
Regarding `CCOC(=O)C1=CC[C@@H](c2ccccc2)N(S(=O)(=O)c2ccc(C)cc2)[C@H]1C(=O)OCC`, the z-score was -0.488 (inactive) in [1]; 3.81 (inactive) in test [3]; 1.17 (inactive) in [4]; -0.54 (inactive) in [5]; 0.583 (inactive) in test [6]; -0.338 in test [7]. The z-score in test [8] was 0.439 (inactive); in test [9], -1.45 (inactive); in [10], -0.75; in test [11], -0.613; in test [12] it was -0.467; in [13], -0.111. Also, the z-score in test [14] is 0.884; in [15], 0.0651; in test [16], 3; in test [17], 0.252 (inactive); in [18], -0.619; in test [19] it was -1.24. Besides, the z-score in [20] is 0.706 (inactive). Further, the composite z-score in test [2] worked out at 0.632.
Turning to `O=C1O[C@H](c2ccccc2)[C@H](c2ccccc2)N2[C@H]1[C@@H](C(=O)NC[C@H](O)c1ccccc1)[C@]1(C(=O)Nc3ccc(C#CCCO)cc31)[C@H]2c1ccc(O)cc1`, the z-score in test [1] is 0.39 (inactive); in [3] it was 0.211 (inactive); in [4], -0.709 (inactive); in test [5], -0.317 (inactive); in [6], -1.23 (inactive); in test [7], 1.21. The z-score is -0.687 (inactive) in test [8]; 0.0169 (inactive) in test [9]; -3.93 in test [10]; 0.102 in test [11]; 1.09 in test [12]; -0.975 in test [13]. The z-score in test [14] is 0.245; in test [15], -0.155; in [16], -0.72; in test [17], 0.0782 (inactive); in test [18], 0.626; in [19] it was 0.000313. For the same molecule, the z-score in test [20] was 0.024 (inactive). This molecule also came in with a composite z-score in [2] of -0.293.
For the molecule `Cc1ccc([C@H]2C(C(=O)O)=C[C@@H](C)N2S(=O)(=O)c2ccc(C)cc2)cc1`, the z-score in test [1] is -0.832 (inactive); in test [3], 1 (inactive); in test [4], 0.587 (inactive); in test [5], 0.018 (inactive); in test [6], 0.39 (inactive); in test [7] it was -0.848. Also, the z-score in test [8] is 0.534 (inactive); in test [9] it was 0.259 (inactive); in [10], 0.101; in [11], -0.464; in test [12] it was 0.644; in [13] it was -0.173. Moreover, the z-score in test [14] was -1.35; in test [15] it was -0.808; in test [16], -1.15; in [17], -0.642 (inactive); in [18], -0.187; in [19], 0.249. Further, the z-score in [20] is -0.16 (inactive). In test [2], the composite z-score is -0.149.
With `CC(C)NC(=O)[C@@H]1c2ccccc2C(=O)N(Cc2ccccc2Cl)[C@H]1c1ccc(CO)cc1`, the z-score is 1.09 (inactive) in [1]; 2.67 (inactive) in [3]; 1.05 (inactive) in test [4]; 0.796 (inactive) in test [5]; 0.183 (inactive) in [6]; -0.469 in test [7]. Further, the z-score was -0.444 (inactive) in [8]; 0.715 (inactive) in [9]; 0.376 in test [10]; 1.97 in test [11]; 0.84 in test [12]; 1.23 in test [13]. Further, the z-score is 0.0027 in [14]; 0.665 in test [15]; 2.42 in [16]; -0.466 (inactive) in [17]; -0.195 in test [18]; -0.615 in test [19]. In addition, in test [20], the z-score was 1.46 (inactive). For the same molecule, the composite z-score in [2] was 0.509.
For the molecule `COC(=O)[C@@]1(Cc2ccc(F)cc2)[C@H]2c3cc(C(=O)N4CCCC4)n(Cc4cccc5ccccc45)c3C[C@H]2CN1C(=O)c1ccccc1`, the z-score was -2.25 (inactive) in [1]; 3.9 (inactive) in test [3]; 1.03 (inactive) in test [4]; 1.22 (inactive) in test [5]; 0.863 (inactive) in test [6]; -0.875 in [7]. The z-score in [8] was 0.836 (inactive); in [9], -0.021 (inactive); in test [10], -0.666; in test [11], -0.805; in test [12], 0.42; in test [13] it was 0.0082. Further, the z-score in [14] was -1.03; in test [15] it was -1.07; in [16], 3.8; in test [17] it was -1.48 (inactive); in [18], 0.127; in test [19] it was -0.779. Further, the z-score in test [20] was 0.785 (inactive). This molecule also came in with a composite z-score in test [2] of 0.342.
With `CS(=O)(=O)CCOC(=O)C1=CC(CCCO)=CC(c2cccs2)N(Cc2cc3c(cc2Br)OCO3)C=C1C(=O)OCCS(C)(=O)=O` (stereo not given), the z-score was 0.702 (inactive) in test [1]; 5.62 (inactive) in [3]; 0.944 (inactive) in test [4]; 1.85 (inactive) in test [5]; 0.479 (inactive) in [6]; 0.252 in test [7]. The z-score in [8] is -2.11 (inactive); in test [9], -1.1 (inactive); in test [10], -1.41; in [11], 1.55; in test [12] it was 0.46; in test [13] it was 0.392. For the same molecule, the z-score in test [14] was -0.121; in test [15] it was 0.377; in test [16], 1.09; in test [17] it was 0.252 (inactive); in test [18], -0.308; in test [19], -0.579. For the same molecule, in test [20], the z-score was 0.885 (inactive). The composite z-score in [2] was -0.0767.
As for `COc1ccc(CCNC(=O)[C@@H]2c3ccccc3C(=O)N(Cc3ccc(OC(F)(F)F)cc3)[C@H]2c2ccc(CO)cc2)cc1`, the z-score in test [1] was -0.989 (inactive); in test [3] it was 4.16 (inactive); in test [4] it was 0.385 (inactive); in [5] it was 2 (inactive); in [6], 0.623 (inactive); in test [7] it was -0.404. Moreover, the z-score was -1.69 (inactive) in test [8]; -0.245 (inactive) in test [9]; -3.56 in test [10]; 0.843 in [11]; 0.614 in test [12]; -1.01 in test [13]. The z-score in [14] is -2.39; in test [15] it was -1.99; in test [16], 1.14; in test [17], -0.0731 (inactive); in test [18], 0.118; in test [19], -0.23. Moreover, in [20], the z-score was 0.619 (inactive). For the same molecule, the composite z-score in test [2] is -0.291.
